According to PubChem BioAssay AID2685 (National Center for Advancing Translational Sciences (NCATS), 2010):
The whole screen tested about 320,000 compounds, of which about 2,100 (0.66%) were called active. Roughly 53% stayed inconclusive and do not appear here. The call rests on the fitted dose curve; in most records, active means well fitted inhibition curve with a large enough effect in the signal ratio, with a control signal flat (not every such curve was filed as active); inconclusive means small, poorly fitted or top-dose-only effect, or effect the other way, or a change in a side signal; inactive means flat fitted curve, though single readings scatter; the % refers to the signal ratio. The list comes from a sample in which actives are over-represented; it also holds similar structures and randomly drawn compounds.

experiment: qHTS Assay for Lipid Storage Modulators in Drosophila S3 Cells; conditions: BODIPY lipid droplet fluorescence, 18-24 h, cells fed with added oleic acid; cell number change: measured here: cell count max response; series mostly up to 46.1 µM;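 on cell number change: cells counted by Cell Tracker Red CMTPX staining in the red channel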
How it was run: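 Drosophila S3 cells got compounds at several concentrations plus oleic acid (400 uM solution). Laser-scanning cytometry with 488 nm excitation read lipid droplets at 500-530 nm and cells at 575-640 nm. Percent activity was relative to 20 uM Triacsin C.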
Potency means the concentration at half of the fitted maximal effect.

| SMILES | outcome | Potency | cell number change |
| --- | --- | --- | --- |
| Cc1cccc(NC(=O)CCNC(=O)c2ccccc2Cl)n1 |  | inactive |  |
| COC(=O)c1cc(OC)c(OC)c(OC)c1N |  | inactive | 7.54% |
| O=C1[C@@H]2Cc3c([nH]c4ccccc34)C(c3ccccc3)N2C(=O)CN1C1CC1 (stereo partly specified) |  | 4.11 µM (active) | -19.8% |
| CCC(C)C1NC(=S)N(Cc2ccccc2)C1=O (stereo unspecified) |  | inactive | -14.7% |
| O=C(NCC1CCCO1)c1ccc2c(c1)C(=O)N(c1cccc([N+](=O)[O-])c1)C2=O (stereo unspecified) |  | 0.82 µM (active) | -9.52% |
| O=C(CN1CCN(c2ccccc2O)CC1)NC(c1ccccc1)c1ccccc1 |  | inactive | 6.07% |
| O=C(Cn1cc[n+](CC(=O)c2ccc(Cl)cc2Cl)c1)c1ccc(Cl)cc1Cl |  | inactive | -3.27% |
| CCOc1ccc(NC(=O)CSc2nc(=O)n(Cc3cccnc3)c3c2CCC3)cc1 | inactive [at 0.0737 µM] |  |  |
| Cc1cc(C)cc(NC(=S)N2CCC(N(C)CC3CCCO3)CC2)c1 (stereo unspecified) |  | inactive | 11.9% |
| CCCc1ccc(OCCNC(=O)C2CCCCC2)cc1 |  | inactive | -6.51% |
| Cc1ccc(-n2c(SCc3cn4ccsc4n3)nc3ccccc3c2=O)cc1 |  | inactive | -7.5% |
| CCOc1nc(-c2ccccc2)ccc1-c1noc(-c2ccco2)n1 |  | inactive | -9.76% |
| O=C1CCN(Cc2ccccc2)CCN1CCO |  | inactive | 13.2% |
| C=CCN1C(=O)C2(OCCO2)c2cc(C)ccc21 |  | inactive | 5.32% |
| CCCC(=O)Nc1cc(C(=O)O)ccc1Sc1ccccc1 |  | inactive | -3.48% |
| CC(C)c1ccc2[nH]c3nc(SCC(=O)NC4CC4)nnc3c2c1 |  | 0.651 µM (active) | 8.7% |
| Cc1cc(-c2nn(C)c(=O)c3ccccc23)ccc1CNC(=O)NC1CCCCC1 |  | inactive | 19.3% |
| CCCCN1C(=O)C2NN=C(C(=O)OC)C2C1=O (stereo unspecified) |  | inactive | 1.06% |
| CC(=O)Nc1ccc(S(=O)(=O)Nc2cccc(-c3ccc4nncn4n3)c2)cc1 |  | 0.731 µM (active) | -19.1% |
| Cc1nc(Cc2ccc(OC(C)C)cc2)[nH]c(=O)c1CC(=O)O |  | inactive | 12.4% |
| Cc1cccc(NC(=S)NCCc2ccc(S(N)(=O)=O)cc2)c1C |  | inactive | -9.26% |
| Cc1c(C(=O)OCC(=O)NCc2ccco2)oc2ccccc12 |  | inactive | -15.4% |
| CCCCCCC(=O)Oc1ccc(N2C(=O)CCC2=O)cc1 |  | inactive | -4.94% |
| CCc1ccc(CNC(=O)C2CCN(S(=O)(=O)N3CCC4(CC3)OCCO4)CC2)cc1 |  | inactive | 0.101% |
| Cc1ccccc1OCC(=O)OCC(=O)N1CCCc2ccccc21 |  | inactive |  |
| COc1cc(/C=C2\SC(=S)N(CCC(=O)Nc3cccc(O)c3)C2=O)cc(OC)c1OC |  | 3.66 µM (active) | 10.2% |
| COC(=O)NNC(=O)c1ccccc1C |  | 25.9 µM (active) | -4.05% |
